Screening results: PubChem BioAssay, several laboratories
FAK blocker: blocks human focal adhesion kinase activity. biochemical FAK kinase activity assay. inhibition, %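 (tested at 7 µM)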. 0.84% of 97,000 active; in the data active = inhibition above about 19%
LYP act: LYP (human) phosphatase activation. recombinant LYP, DiFMUP fluorescence; 0 = plate median, 100 = signal doubled. activation, % at 2 µM. 0.11% of 96,000 active. Q9Y2R2;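 active = activation at 2 µM above a set limit, the mean plus 5 SD, cut at about 37% in these data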
PTPN22 inh 2: blocks human PTPN22 phosphatase activity. Q9Y2R2. recombinant LYP catalytic domain, DiFMUP fluorescence. inhibition, % at 2 µM. 0.21% of 96,000 active. AID 640;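 active = inhibition at 2 µM at or above a set limit, the screen mean plus 3 SD, cut at about 24% in these data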
ERa SRC1 inh: blocks coactivator binding to human estrogen receptor alpha | P03372 | TR-FRET ER-alpha LBD / SRC-1 peptide, estradiol-bound | inhibition, % at 25.6 µM | 1.7% of 86,000 active | AID 629; in the data active = inhibition above about 50%
Target sequence (P03372 whole entry, looked up, the tested form may be a part): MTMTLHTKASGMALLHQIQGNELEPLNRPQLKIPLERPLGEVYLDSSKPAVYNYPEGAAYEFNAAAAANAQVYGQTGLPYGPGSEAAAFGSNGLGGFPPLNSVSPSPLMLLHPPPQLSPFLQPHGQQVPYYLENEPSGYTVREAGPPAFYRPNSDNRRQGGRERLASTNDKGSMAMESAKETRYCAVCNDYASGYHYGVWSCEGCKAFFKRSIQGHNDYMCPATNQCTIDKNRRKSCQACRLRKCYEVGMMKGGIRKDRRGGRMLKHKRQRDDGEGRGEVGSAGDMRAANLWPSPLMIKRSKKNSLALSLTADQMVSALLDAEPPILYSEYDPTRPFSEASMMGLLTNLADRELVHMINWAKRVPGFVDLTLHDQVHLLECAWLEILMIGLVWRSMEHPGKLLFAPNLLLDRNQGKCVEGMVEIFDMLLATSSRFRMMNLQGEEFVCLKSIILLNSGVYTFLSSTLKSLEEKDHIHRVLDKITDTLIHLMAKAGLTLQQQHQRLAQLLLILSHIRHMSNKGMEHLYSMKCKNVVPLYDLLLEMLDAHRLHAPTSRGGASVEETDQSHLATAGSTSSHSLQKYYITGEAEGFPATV
ERb SRC1 inh: blocks coactivator binding to human estrogen receptor beta; 1.3% of 86,000 active; Q92731; TR-FRET ER-beta LBD / SRC1-Cy5 peptide binding; receptor agonist-loaded with 1 µM estradiol; inhibition, % at 25.6 µM; AID 633;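 active = compounds whose percent inhibition of the receptor-coactivator binding signal exceeds about 50% in the single-dose screen, limit read from the data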
ERa coact pot: ER-alpha (human) coactivator binding potentiation | P03372 | TR-FRET ERalpha-LBD/SRC-Cy5 coactivator binding, 2 h; 100 = basal binding, no effect | coactivator binding (% of control), % at 25.6 µM | 1.3% of 86,000 active; in the data active = activity above about 200%;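 note: binding measured in presence of low estradiol as agonist stimulus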
Hits are given with their value; n = inactive; x = not tested or not shown; [ ] = dose if it differs, or a comment. Rows were chosen to be rich in hits. Some 3.4% of all compounds tested hit in one or more screens of this group.

SMILES	FAK blocker	LYP act	PTPN22 inh 2	ERa SRC1 inh	ERb SRC1 inh	ERa coact pot
CC1(C)Cc2c(sc3nn[nH]c(=O)c23)CO1	n	n	n	n	n	n
O=C1CCCC(O)=C1C(C#Cc1ccccc1)C1=C(O)CCCC1=O	x	x	x	n	52[fluorescence artefact?]	n
COC(=O)C(C)N(C(=O)c1ccc(C(=O)c2ccccc2)cc1)c1c(C)cccc1C (configuration not stated)	n	n	n	n	n	n
CCc1ccc(-n2nc3ccc(NC(=O)c4ccc5c(c4)OCO5)cc3n2)cc1	n	n	n	n	n	362[fluorescence artefact?]
N#CC1=C(N)SC(N)=C(C#N)C1CCC1CCCCC1	n	n	n	n	n	242
O=c1[nH]c2c(s1)C(c1ccc(O)cc1)C1C3CCC(C3)C1S2 (configuration not stated)	n	n	n	70	n	n
Cc1ccc(-c2nc3ccccc3s2)cc1NC(=S)NC(=O)c1ccccc1	n	n	n	x	x	x
CC1=NN(/C(=N\c2nnc(C)s2)Nc2ccc(C)cc2)[C@H](c2ccc(C)cc2)S1	21	n	n	n	n	n
COc1ccc(Nc2nnc(SCc3cc([N+](=O)[O-])cc4c3OCOC4)s2)cc1	n	n	n	x	x	x
Cc1cc2oc(=O)cc(CN3CCN(Cc4ccccc4)CC3)c2cc1Cl	n	n	n	n	n	n
CCn1c(NN)nc2sc3c(c2c1=O)CCC3	n	n	n	n	52	n
Cc1cccc(/C=N\NC(=O)c2sccc2-n2cccc2)c1	n	n	n	x	x	x
CC(NC(=O)C(NC(=O)C1CCCN1C(=O)OC(C)(C)C)C(C)C)C(N)=O (configuration not stated)	n	n	n	n	n	n
Cc1cc(=O)oc2cc(OCC(=O)OCC(=O)N3CCc4ccccc43)ccc12	n	n	n	n	n	n
O=C(N1CCOCC1)N1CCN(Cc2ccccc2)CC1	n	n	n	n	n	545[fluorescence artefact?]
COc1ccc2[nH]cc(CCN=C3SCC(=O)N3C)c2c1	n	n	n	n	n	n
O=C(Nc1ccccc1F)C1CCCN(S(=O)(=O)c2cccc3cccnc23)C1 (configuration not stated)	n	n	n	n	53[fluorescence artefact?]	n
O=c1c2c3nc4ccccc4nc3n(-c3ccc4c(c3)OCCO4)c2ncn1CC1CCCO1 (configuration not stated)	x	x	x	69	n	n
COc1ccc(-c2nn3c(-c4ccccc4)nnc3s2)cc1	n	n	n	n	n	203[fluorescence artefact?]
Nn1cnnc1N/N=C/c1cc(Br)cc(Br)c1O	n	n	27.5	x	x	x
CCOC(=O)N1CCC(N2Cc3cccc(C(=O)N4CCN(C5CCCCC5)CC4)c3C2=O)CC1	n	n	n	n	n	n
O=S(=O)(NCc1csc(-c2cccnc2)n1)c1ccc(Cl)s1	n	n	n	65.0	53.5	n
CN1CCCc2cc(C=O)ccc21	n	n	n	n	n	n
Cc1cccc(-n2c(O)c(C=Nc3ccc4c(c3)OCO4)c3ccccc3c2=O)n1	x	x	x	71[fluorescence artefact?]	n	n
Cc1cc(C(=O)Nc2ccc(N3CCOCC3)cc2)c2ccccc2n1	n	n	n	n	n	n
SMILES	FAK blocker	LYP act	PTPN22 inh 2	ERa SRC1 inh	ERb SRC1 inh	ERa coact pot
CC(C)(C)Nc1cccccc1=O	n	n	n	n	n	n
CCOC(=O)Cn1c(-c2nonc2NC(=O)c2ccccc2F)nc2ccccc21	n	n	n	n	n	322
CCC(=O)n1nc(-c2ccccc2)nc1SCC(=O)Nc1ccc(C)cc1	n	n	n	x	x	x
CCCn1c(SCC(=O)Nc2sc(C)c(C)c2C(=O)OC)nc2c1c(=O)n(C)c(=O)n2C	x	x	x	51	n	246
c1ccc2c(c1)CCN2CCN1CCc2ccccc21	x	x	x	n	n	n
Cn1c(C(=O)Nc2ccc3c(c2)OCO3)cc2c(=O)n(C)c3ccccc3c21	x	x	x	76.8	59.5	n
O=C(NCc1ccco1)C1Cc2ccccc2CN1S(=O)(=O)c1ccccc1F (configuration not stated)	n	n	n	n	n	202[fluorescence artefact?]
CCOC(=O)c1cc(OC(=O)c2ccccc2OC)n(-c2ccccc2)n1	n	n	n	74[fluorescence artefact?]	n	n
Cn1c(C(=O)NCCN2CCCCCC2)cc2c(=O)n(C)c3ccccc3c21	n	n	n	71.9[fluorescence artefact?]	n	n
O=C(O)c1c(NC(=O)c2cccc3ccccc23)sc2c1CCC2	n	n	n	n	n	n
COc1cccc(C(=O)Nc2nc(-c3ccc(S(=O)(=O)N4CCOCC4)cc3)cs2)c1	n	n	n	n	n	463[fluorescence artefact?]
O=C(Oc1ccc(-c2cnc3ccccc3n2)cc1)c1cccc([N+](=O)[O-])c1	n	n	n	x	x	x
CCC(=O)Nc1nonc1-c1nc2ccccc2n1Cc1cccc2ccccc12	n	n	n	n	n	204[fluorescence artefact?]
